Assay results: PubChem BioAssay (NCATS)
Results filed as inconclusive are left out. Calls of active or inactive are those of the source. The call rests on the fitted dose curve; in most records, active means well fitted cell-killing curve with a large enough effect; inconclusive means small, poorly fitted or top-dose-only effect, or effect the other way; inactive means no such curve, though single readings can be large or run the other way.

Assay: Quantitative High-Throughput drug screen in 47 multiple myeloma cell lines against the NCATS MIPE library collection: KMS28PE_JCRB cell viability assay (AID 1918983); further: nearly all actives have a fitted effect of over 35% in size
Conditions: KMS28PE multiple myeloma viability, CellTiter-Glo ATP, 48 h; series mostly up to 45.8 µM; viability, % of DMSO control: at the top concentration
Excerpt: PI: Beverly A. Mock Ph.D.
Laboratory of Cancer Biology and Genetics,
Center for Cancer Research, National Cancer Institute,
National Institute of Health, Bethesda, Maryland
Drug resistance and disease progression are common in multiple myeloma (MM) patients, underscoring the need for new therapeutic combinations. […] We hypothesized that effective combinations would reduce MYC expression and enhance p16 activity. […] These preclinical data identify potentially useful drug combinations for evaluation in drug-resistant MM and reveal potential mechanisms of combined drug sensitivity.
Described herein is the primary MIPE qHTS used to cherrypick compounds. Validated compounds were then further tested for potential synergistic activiy.
[1] Peat TJ, Gaikwad SM, Dubois W, Gyabaah-Kessie N, Zhang S, Gorjifard S, Phyo Z, Andres M, Hughitt VK, Simpson RM, Miller MA, Girvin AT, Taylor A, Williams D, D'Antonio N, Zhang Y, Rajagopalan A, Flietner E, Wilson K, Zhang X, Shinn P, Klumpp-Thomas C, McKnight C, Itkin Z, Chen L, Kazandijian D, Zhang J, Michalowski AM, Simmons JK, Keats J, Thomas CJ, Mock BA. Drug combinations identified by high-throughput screening promote cell cycle transition and upregulate Smad pathways in myeloma. Cancer Lett. 2023 Aug 1;568:216284. doi: 10.1016/j.canlet.2023.216284. Epub 2023 Jun 24. PMID: 37356470; PMCID: PMC10408729.
SEQUENCE No. (e.g., 1, 2, 3, etc.); […] (e.g., Cells, Incubation, Reagent, etc.); VALUE and DESCRIPTION.
1; Cells; 5 uL; white, solid bottom 1536-well Greiner assay plate.
2; Compounds; 23 nL; Kalypsis pin tool (Wako USA) equipped with a 1536-well pin head to transfer to the assay plates.
3; Incubation; 48 hours; 37C incubation.
4; Reagent;5uL; CellTiter Glo (Promega).
5; Detector; 425V; Luminescence; Viewlux PerkinElmer.
NOTES (numbers refer to Sequence numbers above)
1. The cell-based screening methods employed in this study were like those previously published. Briefly, the corresponding myeloma cell lines were screened in 1,536-well plates with 500 cells, 5-uL per well for inhibition of cell viability (assessed by measuring ATP levels with CellTiterGlo).
2. NCATS MIPE 4.0 library of approved and investigational drugs were added using the Kalypsis pin tool. Wells treated with DMSO only for 100% viability and media only for 0% viability were used as controls.
3. The assay plates were covered and incubated for 48 hours in a 37C, 5% CO2 incubator with controlled humidity.
4. After 48 hours, CellTilter-GloTM luminescent substrate mix (Promega) reagent was added to the assay plate and plates we incubated for 5 min at room temperature.
5. Signal was measured as median relative luminescence units on a ViewLux (PerkinElmer) multiplate reader.
[1] Heske CM, Davis MI, Baumgart JT, Wilson K, Gormally MV, Chen L, Zhang X, Ceribelli M, Duveau DY, Guha R, Ferrer M, Arnaldez FI, Ji J, Tran HL, Zhang Y, Mendoza A, Helman LJ, Thomas CJ. Matrix Screen Identifies Synergistic Combination of PARP Inhibitors and Nicotinamide Phosphoribosyltransferase (NAMPT) Inhibitors in Ewing Sarcoma. Clin Cancer Res. 2017 Dec 1;23(23):7301-7311. doi: 10.1158/1078-0432.CCR-17-1121. Epub 2017 Sep 12. PMID: 28899971; PMCID: PMC6636827.
Potency means the concentration at half of the fitted maximal effect.

Row | Compound | Potency | viability, % of DMSO control
1 | CC(O)=C(C#N)C(=O)Nc1ccc(C(F)(F)F)cc1 | 16.6 µM (active) | –
2 | C[C@@H](NC(=O)c1ncnc(N)c1Cl)c1ncc(C(=O)Nc2cc(C(F)(F)F)c(Cl)cn2)s1 | 16.6 µM (active) | –
3 | COc1ccc2c(c1)CC[C@H]1[C@@H]2CC[C@]2(C)[C@@H](NCCCCCCN3C(=O)C=CC3=O)CC[C@H]12 | – | 128% (inactive)
4 | CC(C)C[C@@H](C(=O)N[C@H](C(=O)OC1CCCC1)c1ccccc1)[C@H](O)C(=O)NO | 23.5 µM (active) | –
5 | CC1(C)[C@H]2CC[C@]3(C)[C@@H](C(=O)C=C4[C@@H]5C[C@@](C)(C(=O)O)CC[C@]5(C)CC[C@]43C)[C@@]2(C)CC[C@@H]1O | 18.7 µM (active) | –
6 | CC[C@]1(O)C[C@H]2CN(CCC3=c4ccccc4=N[C]3[C@@](C(=O)OC)(c3cc4c(cc3OC)N(C)[C@H]3[C@@](O)(C(N)=O)[C@H](O)[C@]5(CC)C=CCN6CC[C@]43[C@@H]65)C2)C1 | 0.0023 µM (active) | –
7 | Cc1cc(-c2ncc(CC(=O)Nc3ccc(-c4cnccn4)cn3)cc2C)ccn1 | 16.6 µM (active) | –
8 | O=C(O)C1=CO[C@@H](O[C@@H]2O[C@H](CO)[C@H](O)[C@H](O)[C@H]2O)[C@@H]2C(CO)=CC[C@H]12 | – | 135% (inactive)
9 | CN(CC=CC#CC(C)(C)C)Cc1cccc2ccccc12 | – | 118% (inactive)
10 | C#CCN(C)CC1=Cc2ccccc2Oc2ccccc21 | 18.7 µM (active) | –
11 | CNC(=O)c1ccc2c(C(=Nc3cccc(CN(C)C)c3)c3ccccc3)c(O)[nH]c2c1 | 4.18 µM (active) | –
12 | CCCCOCCOc1nc(-c2ccc(C(=O)O)c(F)c2)sc1C | – | 141% (inactive)
13 | COc1ccc(CCC(=O)Nc2nc3ccc(Cl)cc3s2)cc1OC | – | 133% (inactive)
14 | c1ccc(-c2oc3ncnc(NC[C@@H]4CCCO4)c3c2-c2ccccc2)cc1 | 26.4 µM (active) | –
15 | CC1=C(C(=O)Nc2cc3cn[nH]c3cc2F)C(c2ccc(C(F)(F)F)cc2)CC(=O)N1 (stereo not given) | – | 176% (inactive)
16 | C[C@H](CCC(=O)O)[C@H]1CC[C@H]2[C@H]3[C@@H](CC[C@]12C)[C@@]1(C)CC[C@@H](O)C[C@H]1C[C@@H]3O | – | 108% (inactive)
17 | CN(C)CCOc1ccc(C(=C(CCCl)c2ccccc2)c2ccccc2)cc1 | 26.4 µM (active) | –
18 | CC=C1C2C=C(C)CC1(N)c1ccc(=O)[nH]c1C2 (stereo not given) | – | 116% (inactive)
19 | CNC1CCC(N(Cc2cccc(-c3ccncc3)c2)C(=O)c2sc3ccccc3c2Cl)CC1 (stereo not given) | 23.5 µM (active) | –
20 | Cc1ccccc1-n1c(Cn2nc(-c3cccc(O)c3)c3c(N)ncnc32)nc2cccc(C)c2c1=O | 9.35 µM (active) | –

Row | Compound | Potency | viability, % of DMSO control
21 | Cc1nc(C(=O)NCC(=O)O)c(O)c2ccc(Oc3ccccc3)cc12 | – | 119% (inactive)
22 | CN(C)CCOc1ccc(-c2nc(-c3ccc4c(c3)CCC4=NO)c(-c3ccncc3)[nH]2)cc1 | 23.5 µM (active) | –
23 | CC(=O)OCC(=O)[C@@]1(O)CC[C@H]2[C@@H]3CCC4=CC(=O)C=C[C@]4(C)[C@@H]3[C@@H](O)C[C@@]21C | – | 115% (inactive)
24 | CCc1cccc(CC)c1NC(=O)N1Cc2[nH]nc(NC(=O)c3ccc(N4CCN(C)CC4)cc3)c2C1 | 14.8 µM (active) | –
25 | COc1ccc(Cn2ccc3ccc(C(=O)NO)cc32)cc1 | – | 136% (inactive)
26 | CCCCC[C@H](O)C=C[C@H]1[C@H](O)CC(=O)[C@H]1CCCCCCC(=O)O | – | 111% (inactive)
27 | C[C@]12CCC3=C4CCC(=O)C=C4CC[C@@H]3[C@H]1CC[C@@]2(O)CC#N | – | 135% (inactive)
28 | CON(C)C(=O)N1N=C(c2cc(F)ccc2F)S[C@]1(CCCN)c1ccccc1 | – | 55.4% (inactive)
29 | CCC(=O)N1CCN(c2ccc(-n3c(=O)ccc4cnc5ccc(-c6cnc7ccccc7c6)cc5c43)cc2C(F)(F)F)CC1 | 0.0093 µM (active) | –
30 | CC1(C)CC(=O)c2c(C(F)(F)F)nn(-c3ccc(C(N)=O)c(NC4CCC(O)CC4)c3)c2C1 (stereo not given) | 0.118 µM (active) | –
31 | CN1N=C(N)c2cn([C@@H]3O[C@H](COP(=O)(O)O)[C@@H](O)[C@@H]3O)c3ncnc1c23 | 0.833 µM (active) | –
32 | CCOC(=O)N1c2ccc(C(F)(F)F)cc2[C@@H](N(Cc2cc(C(F)(F)F)cc(C(F)(F)F)c2)C(=O)OC)C[C@H]1CC | 4.69 µM (active) | –
33 | CCC=CC[C@H]1C(=O)CC[C@@H]1CC(=O)OC | – | 142% (inactive)
34 | CCN1C[C@H](C)n2c(c(O)c3c(=O)n(Cc4ccc(F)c(Cl)c4)nc(C(=O)NC)c32)C1=O | – | 109% (inactive)
35 | Clc1ccc(COC(Cn2ccnc2)c2ccc(Cl)cc2Cl)c(Cl)c1 (stereo not given) | 18.7 µM (active) | –
36 | COc1cc2c(cc1OC)CC(=O)N(CCCN(C)C[C@H]1Cc3cc(OC)c(OC)cc31)CC2 | – | 117% (inactive)
37 | Cc1nn(Cc2ccccc2Cl)c(C)c1CN(C)CC(O)COc1ccc(Cl)cc1 (stereo not given) | 4.69 µM (active) | –
38 | O=C(Nc1cccc(Cl)c1)Nc1ncc(CCNc2ncnc3ccsc23)s1 | 5.9 µM (active) | –
39 | N#Cc1ccc(Oc2ccc3c(c2)COB3O)cc1 | – | 111% (inactive)
40 | COc1cccc(OC)c1-c1cc(C(=O)NC2(C(=O)O)C3CC4CC(C3)CC2C4)nn1-c1ccnc2cc(Cl)ccc12 (stereo not given) | – | 109% (inactive)
